Reference: PubChem BioAssay AID1159580 (chemical genetic matrix, 2015)
The campaign covered roughly 5,500 compounds. About 2,000 (36%) were called active. Roughly 18% stayed inconclusive and do not appear here. Cut-off read from the data, not from the text of the source: active = normalized growth mostly below about 0.91 (no sharp cut-off); inconclusive = no clear call, values can overlap the other calls; inactive = mostly above about 0.92. The list shows a part of the results.

Experiment: chemical genetic growth profiling, strain panel (AID 1159580);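 note: tested at 20 µM; growth read once vehicle control cultures reached saturation at 30 °C; 1 = growth at the plate median or of vehicle wells; lower values mean less growth of the strain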
Conditions: S. cerevisiae deletion strains, growth OD

Measured: normalized growth

CCn1c(=O)[nH]c2cc(Cl)c(Cl)cc21
inactive: locus YAL040C, strain CLN3, stronger effect = lower value 0.99 | locus YCL061C, strain MRC1 (second series), stronger effect = lower value 1.01 | locus YDR363W, strain ESC2, stronger effect = lower value 0.992 | locus YER002W, strain NOP16, stronger effect = lower value 0.986 | locus YGR078C, strain PAC10, stronger effect = lower value 0.992 | locus YMR263W, strain SAP30, stronger effect = lower value 1 | locus YMR307W, strain GAS1, stronger effect = lower value 1 | locus YNL175C, strain NOP13, stronger effect = lower value 0.98 | locus YNL197C, strain WHI3, stronger effect = lower value 1 | locus YNL224C, strain SQS1, stronger effect = lower value 1 | locus YNL322C, strain KRE1, stronger effect = lower value 1.01 | locus YOR083W, strain WHI5 (second series), stronger effect = lower value 1.04
